12-LOX inh: blocks human arachidonate 12S-lipoxygenase | 1.1% of 580,000 active | purified 12hLO, xylenol orange hydroperoxide absorbance | Potency, µM (titrated, usually from 108 µM), for inactives: at the top dose activity change, negative = inhibition, usual class: inhibitors | P18054 | AID 1671190; note: potency is the fitted concentration of half-maximal effect
Target sequence (P18054 whole entry, looked up): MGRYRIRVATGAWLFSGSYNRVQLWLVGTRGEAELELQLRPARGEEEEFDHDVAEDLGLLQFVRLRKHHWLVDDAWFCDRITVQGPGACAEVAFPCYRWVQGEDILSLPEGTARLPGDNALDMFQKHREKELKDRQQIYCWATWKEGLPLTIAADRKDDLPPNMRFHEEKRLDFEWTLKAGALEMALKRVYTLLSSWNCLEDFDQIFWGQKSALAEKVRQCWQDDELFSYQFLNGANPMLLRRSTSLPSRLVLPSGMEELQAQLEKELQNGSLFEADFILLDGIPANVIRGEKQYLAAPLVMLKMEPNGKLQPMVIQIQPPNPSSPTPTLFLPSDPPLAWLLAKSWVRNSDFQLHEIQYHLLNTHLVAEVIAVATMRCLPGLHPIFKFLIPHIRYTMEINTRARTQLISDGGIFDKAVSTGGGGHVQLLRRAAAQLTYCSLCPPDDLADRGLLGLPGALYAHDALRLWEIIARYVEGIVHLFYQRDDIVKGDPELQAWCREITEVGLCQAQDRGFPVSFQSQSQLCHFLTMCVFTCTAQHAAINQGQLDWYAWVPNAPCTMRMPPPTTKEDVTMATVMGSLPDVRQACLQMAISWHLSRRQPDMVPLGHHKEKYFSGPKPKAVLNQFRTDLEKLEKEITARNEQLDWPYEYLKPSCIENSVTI
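Purified human 12hLO at 150 nM in 25 mM Hepes, 0.01% Triton X-100, pH 7.0, preincubated 15 min at room temperature with compound. Reaction started with 40 uM arachidonic acid, 30 min at room temperature. Hydroperoxide measured by Fe-xylenol orange, 573/405 nm absorbance ratio.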
DT40 TDP1 CPT: growth inhibition of DT40 Tdp1-/-;hTDP1 cells with camptothecin (screen for TDP1 inhibitors); 12% of 420,000 active; AID 686979; Potency, µM (titrated, usually from 46.2 µM), inactives show at the top dose activity change, negative = growth inhibition, hits mostly inhibitors; chicken DT40 Tdp1-/-;hTDP1 cells + 20 nM CPT, ATP luminescence, 48 h; note: potency is the fitted concentration of half-maximal effect; nearly all actives have a fitted effect of over 55% in size
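Chicken DT40 Tdp1-/- cells stably complemented with human TDP1 were seeded at 400 cells/well in medium containing 20 nM camptothecin, exposed to pin-transferred compounds, and grown at 37 °C for at least 48 hr. Viability was read as ATP luminescence.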
IL-1B inflam inh: inflammasome signaling inhibition, IL-1 beta readout. THP-1 LPS/ATP IL-1B secretion, AlphaLISA, 16 h; stronger effect = lower value. activity change, % at 57.5 µM. 4.7% of 360,000 active; in the data active = activity change below about -50%; inconclusive = mostly about -30% to -49%
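THP-1 cells pretreated 1 hr with compounds (up to 57.5 uM final), then stimulated with LPS (250 ng/mL final) plus ATP (1.25 mM final); secreted IL-1B measured by AlphaLISA after 16 hr, decreased signal indicating inhibition.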
TDP1 cell noCPT: qHTS for Inhibitors of human tyrosyl-DNA phosphodiesterase 1 (TDP1): qHTS in cells in absence of CPT; DT40 Tdp1-/- hTDP1 cells, no CPT, ATP luminescence, 48 h; Potency, µM (highest dose often 46.2 µM), inactives show top-dose activity change, negative = growth inhibition, actives largely listed as inhibitors; 15% of 420,000 active; AID 686978, 2013; note: potency is the fitted concentration of half-maximal effect; nearly all actives have a fitted effect of over 55% in size
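A cellular qHTS used chicken DT40 cells lacking endogenous Tdp1 but carrying stably transfected human TDP1. Compounds were applied without camptothecin, and cell growth kinetics were judged by ATP-dependent luminescence after ≥48 hr.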
HT1080-NT tox: kills 2HG-producing HT-1080-NT fibrosarcoma cells; 1.6% of 360,000 active; Potency, µM (highest dose often 46.1 µM), for inactives: at the top dose activity, negative = less viability, usual class: cytotoxic; HT-1080-NT fibrosarcoma viability, CellTiter-Glo ATP luminescence, 48 h;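 note: NT is the 2HG producing partner of a matched IDH1 knockdown line; potency is the fitted concentration of half-maximal effect; 0% = DMSO-treated cells and -100% = media-only wells without cells; nearly all actives have a fitted effect of over 55% in size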
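Fibrosarcoma NT cells, 750 per well in 5% FBS RPMI, were exposed to compound for 48 hours. Viability: CellTiter-Glo luminescence.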
HT1080 IDH1KD tx: kills HT-1080 cells with IDH1 knockdown; HT-1080 IDH1 knockdown viability, ATP luminescence, 48 h; Potency, µM (top dose mostly 46.1 µM), inactives show top-dose activity, negative = toxicity, most hits filed as cytotoxic; 2% of 360,000 active; AID 686971;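 note: potency is the fitted concentration of half-maximal effect; 0% = DMSO wells and -100% = cell-free medium wells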
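Using the IDH1-knockdown HT-1080 line run in the same batch and compound series as the NT line, viability after 48 h at 37 °C was determined by CellTiter-Glo luminescence and expressed as % activity.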
Numbers without * were called inactive; ? = inconclusive; / = no result given; [ ] = another dose, or the depositor's remark. Shown is part of a subset that was picked to be rich in hits. Unless noted, calls come from the whole dose curve; as a rule, active = well fitted curve in the direction sought with a large enough effect; inconclusive = small, poorly fitted or top-dose-only effect, or another doubt; inactive = no such curve, though single readings can be large; an effect the other way counts as inactive or inconclusive. Unless noted, % is set by controls: 0 for no effect and ±100 for the full control effect.

SMILES	12-LOX inh	DT40 TDP1 CPT	IL-1B inflam inh	TDP1 cell noCPT	HT1080-NT tox	HT1080 IDH1KD tx
Cc1ccc(/C=C/C(=O)N2CCc3ccccc32)o1	?	6.5µM*	-81*	13µM*	-2%	?
CCNC(=S)Nc1cccc(C(F)(F)F)c1	-6%	/	/	/	/	/
Cc1ccnc(NC(=O)C2CCN(S(=O)(=O)c3ccc4c(c3)CC(C)N4C(=O)C3CCC3)CC2)c1 (stereo not given)	32%	?	-69*	?	-21%	?
COc1ccc(Cc2nn3c(C(C)C)nnc3s2)cc1OC	-47%	/	/	/	/	/
Cc1ccccc1NC(=O)CCC1CCCO1 (stereo not given)	12%	/	/	/	/	/
COc1ccc(CCNC(=O)c2cc(C3CC3)on2)cc1OC	-28%	-20%	5	-5%	10%	5%
COc1ccccc1C(=O)NCC(=O)Nc1ccccc1	11%	?	30	-12%	-1%	-2%
CCN(CC)C(=O)C1=C(C)N(Cc2ccc(C(C)(C)C)cc2)C(=O)C(CC(=O)NCC2CCCCC2)C1 (stereo not given)	?	13µM*	-82*	18µM*	?	?
Cc1ccccc1-c1nc(CS(=O)(=O)CC(=O)NCCN2CCCC2)c(C)o1	-13%	-3%	-27	-8%	-6%	-1%
O=C(NCc1ccncc1)c1ccc(Oc2ccccc2)cc1	-27%	15µM*	-66*	18µM*	-21%	-27%
CCN(CC(=O)Nc1c(F)cccc1F)C(=O)c1cccc(S(=O)(=O)N(C)c2ccccc2)c1	-11%	13µM*	-5	15µM*	1%	-8%
COc1ccc(Nc2cc(C(=O)NCc3cccnc3)c3c(c2)ncn3C)cc1	12%[176 µM]	/	/	/	/	/
Cc1ccc(Cl)cc1N1CCN(CC(=O)NC2CCCc3ccccc32)CC1 (stereo not given)	8%	?	-9	16µM*	?	?
CC(C)c1ccc(NC(=O)CSc2nc(=O)n(CCCN3CCOCC3)c3c2CCC3)cc1	?	-2%	-63*	-14%	-10%	-11%
O=C(CCCc1c[nH]c2ccccc12)N1CCc2c(nc3cc(-c4ccccc4)[nH]n3c2=O)C1	-6%	/	/	/	/	/
Cc1oc2ncn(CC(C)C)c(=O)c2c1C(=O)Nc1ccc(Cl)cn1	-24%	?	/	?	/	/
CC(C)CN(CC1CN(C(=O)c2cccc(Cl)c2)CCO1)C(=O)c1cccc2ccccc12 (stereo not given)	24%	/	/	/	/	/
Cc1ccc(C(=O)NCC(=O)NCC(=O)OCC(=O)c2ccc([N+](=O)[O-])cc2)cc1	-18%	23µM*	-19	23µM*	3%	-2%
O=C(c1cccc(Cl)c1)N1CCC(N(Cc2ccccc2)C2CCOCC2)CC1	-3%	/	/	/	/	/
Cc1cnc(C)c(-c2ccc(F)c3c2OC(CNC(=O)/C=C/c2cccs2)C3)n1 (stereo not given)	6%	?	/	21µM*	/	/
Cc1ccccc1OCC(O)CN1CCN(CCN2C(=O)c3cccc4cccc(c34)C2=O)CC1 (stereo not given)	-20%	?	-87*	?	3%	5%
COc1ccc(CCC(=O)Nc2ccc(Cl)c(S(=O)(=O)N3CCCC3)c2)cc1	-8%	21µM*	-15	?	?	?
Cc1cc(Cl)ccc1OCC(=O)NCc1ccncc1	6%	?	-1	?	9%	10%
c1ccc(CNc2nc(-c3ccccn3)nc3ccccc23)cc1	0%	3.7µM*	-71*	3.7µM*	?	?
CCOC(=O)C1(Cc2ccccc2)CCN(Cc2cccc(OC)c2O)CC1	403%	?	-50*	?	-3%	-11%
SMILES	12-LOX inh	DT40 TDP1 CPT	IL-1B inflam inh	TDP1 cell noCPT	HT1080-NT tox	HT1080 IDH1KD tx
Cc1ccc(NC(=O)/C=C/c2ccco2)cc1F	?	7.3µM*	/	9.2µM*	/	/
Cc1cc(C)n(-c2nc3c(c(=O)n(Cc4ccccc4F)c(=O)n3C)n2CC(C)C)n1	4%	/	/	/	/	/
COC(=O)[C@H](Cc1ccccc1)N(Cc1cn(Cc2ccccc2)nn1)S(=O)(=O)c1ccccc1Br	7%	/	/	/	/	/
O=C(Cn1ncc2c3ccccc3n(Cc3cccc(Cl)c3)c2c1=O)NC1CCCCCC1	?	8.2µM*	/	6.5µM*	/	/
O=[N+]([O-])c1ccc(Cl)c(CN2CCCCCC2)c1	0.56µM*	-25%	-12	-19%	0%	1%
CC1CCCC(NC(=O)c2cccs2)C1C (stereo not given)	1%	-22%	-1	?	12%	-7%
COc1ccc(OC)c(NC(=O)N2CC(C)Oc3ccc(C)cc32)c1 (stereo not given)	-4%	?	/	21µM*	/	/
COc1ccc2cc(-c3cc(C(=O)OCC(=O)NC4CCS(=O)(=O)C4)c4ccccc4n3)ccc2c1 (stereo not given)	-25%	?	-19	?	?	10µM*
N#CCCn1c(=O)c(CCc2ccccc2)nc2cnc(Oc3ccccc3)nc21	0%	3%	/	?	/	/

Source: PubChem (National Center for Advancing Translational Sciences (NCATS))
